This is an account of results in PubChem BioAssay (Tox21).

Activity calls are given as the source filed them. A call without a number means that no potency is given here. Calls follow the shape of the full dose curve.

The target in this test is Acetylcholinesterase (Homo sapiens) (UniProt P22303). In words: Acetylcholinesterase (AChE) small molecule antagonists: enzyme-based qHTS assay with human liver microsomes (AID 1347399). Also: nearly all actives have a fitted effect of over 60% in size. The note with it: Potency: qHTS inhibition; outcome: qHTS inhibition; series mostly up to 115 µM. Summed up: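 Recombinant human AChE (50 mU/mL in the enzyme mix) and human liver microsomes (0.25 mg/mL final) were preincubated with compound and NADPH (0.25 mg/mL final) for 30 min at 37 C. Acetylthiocholine/DTNB was then added; thiocholine was read colorimetrically after 10 min at room temperature.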
Acetylcholinesterase (Homo sapiens), sequence (P22303 whole entry, looked up): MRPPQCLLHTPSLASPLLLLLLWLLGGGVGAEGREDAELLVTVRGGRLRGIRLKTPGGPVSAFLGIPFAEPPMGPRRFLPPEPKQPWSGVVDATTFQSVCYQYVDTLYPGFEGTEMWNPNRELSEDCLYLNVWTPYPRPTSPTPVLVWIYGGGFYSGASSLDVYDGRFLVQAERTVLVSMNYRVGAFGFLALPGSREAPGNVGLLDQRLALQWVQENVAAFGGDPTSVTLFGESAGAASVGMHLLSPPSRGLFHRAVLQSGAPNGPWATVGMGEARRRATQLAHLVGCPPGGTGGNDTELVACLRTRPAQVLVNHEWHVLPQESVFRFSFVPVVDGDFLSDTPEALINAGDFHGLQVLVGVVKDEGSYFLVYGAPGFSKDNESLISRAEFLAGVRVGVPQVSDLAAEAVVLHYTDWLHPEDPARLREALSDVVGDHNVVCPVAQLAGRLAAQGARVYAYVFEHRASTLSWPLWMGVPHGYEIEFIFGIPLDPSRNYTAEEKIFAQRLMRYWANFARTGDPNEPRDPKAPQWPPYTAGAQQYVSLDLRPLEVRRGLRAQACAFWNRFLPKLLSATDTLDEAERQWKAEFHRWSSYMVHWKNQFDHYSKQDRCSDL
In the case of `COC(=O)[C@@H]1CC2=CC(=O)CC[C@]2(C)[C@@]23O[C@@H]2C[C@@]2(C)[C@@H](CC[C@@]24CCC(=O)O4)[C@H]13`, the Potency entry was “inactive”. The same measure, in the same setting: with `O=C(/C=C/c1ccccc1)OCCCc1ccccc1` the entry was “inactive”. For the compound `NC(=O)c1ccccc1O`, the Potency result is “inactive”. Same read-out and setting: then `C=C[Si](OC(=C)C)(OC(=C)C)OC(=C)C`, with “inactive”. Turning to `NC[C@H]1O[C@H](O[C@H]2[C@H](O[C@@H]3O[C@H](CO)[C@@H](O)[C@H]3O)C(O)[C@H](N)C[C@@H]2N)[C@H](N)[C@@H](O)[C@@H]1O` (stereo not given in full), the activity change, negative = inhibition was -2.19% [at 10.5 µM] (inactive). In the case of `Oc1ccc(OCc2ccccc2)cc1`, the Potency result was “inactive”. On the same count and under the same terms, then `Cc1ncc(CSSCc2cnc(C)c(O)c2CO)c(CO)c1O`, with “inactive”. On to `CCC(Cc1c(I)cc(I)c(N)c1I)C(=O)O` (stereo not given), for which the Potency result was “inactive”.

For the compound `COc1cc(CNC(=O)CCCC/C=C/C(C)C)ccc1O`, the Potency entry is “inactive”.

Take `O=C(O)c1ccc2cc(C(=O)O)ccc2c1`: the Potency entry is “inactive”. The same measure, in the same setting: with `O=c1cc(O)c(Cl)c[nH]1` the entry was “inactive”; with `CC1(C)O[C@H]2CC(=O)OC[C@]23[C@H]2CC[C@@]4(C)[C@H](c5ccoc5)OC(=O)[C@H]5O[C@]54[C@]2(C)C(=O)C[C@@H]13`, “inactive”; with `CCCCCCCCCCC(=O)O`, “inactive”.

Take `Cc1c(Cn2ccnc2)c2ccccc2n1CCC(=O)O`: the Potency result is “inactive”. For the compound `C/C=C/c1ccc(OC)c(OC)c1`, the Potency result is “inactive”.
